PMC7819943, “Rice protein-binding microarrays: a tool to detect cis-acting elements near promoter regions in rice”
Whole data set: some 35,000 sequences, median “fluorescence intensity (a.u.)” near 10,000, cut for the highest 2% near 52,000. The full list was thinned out, with the highest values kept by preference.

Biological target: T1, OsWOX13 (Oryza sativa, UniProt Q5QMM3 1-267)
T1 sequence: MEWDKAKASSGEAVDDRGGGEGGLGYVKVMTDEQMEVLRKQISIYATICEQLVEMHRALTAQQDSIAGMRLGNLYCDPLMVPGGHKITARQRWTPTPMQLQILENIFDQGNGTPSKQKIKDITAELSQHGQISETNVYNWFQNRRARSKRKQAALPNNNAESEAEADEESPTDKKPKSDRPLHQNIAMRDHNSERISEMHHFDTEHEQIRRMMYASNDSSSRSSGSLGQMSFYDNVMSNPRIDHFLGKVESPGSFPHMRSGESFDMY
Assay: protein-binding microarray (RPBM); PBS, 2% BSA, 51.3 ng/ul salmon testes DNA, 50 uM zinc acetate, 200 nM TF, 25 C, 1 h; high values mean tight binding
Settings: protein: recombinant; tags: N-terminal polyhistidine and DsRed monomer fusion (pET32a); label: CyDye5-dUTP incorporated in the synthesized complementary strand; 3' TTTTT single-stranded linker to array surface; dsDNA, one strand shown
How it was run: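 A custom Agilent array was converted to double-stranded form by primer extension with Cy5-dUTP and blocked with 2% BSA. Protein at 200 nM in PBS with 2% BSA, salmon testes DNA and 50 µM zinc acetate was applied for 1 h at 25 °C, followed by washing. The proteins were polyhistidine–DsRed N-terminal fusions of transcription factors, expressed in E. coli BL21-CodonPlus and Ni–NTA-purified. The binding signal is per-feature fluorescence intensity (arbitrary units) from an Axon 4000B scanner.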

Sequence	binding signal
ATAAATAACTTTGATATAAATTGTTTGAATAAAACTAATGCGGAGTCACCTAGTGCAG	14300 fluorescence intensity (a.u.)
GATAAGTGATTGATTAACTACTAATTTAATTATCACTGTGCGGAGTCACCTAGTGCAG	63300 fluorescence intensity (a.u.)
TTATGCATTAACAACGTAACTAATTTAATTTGATTAGTTTCGGAGTCACCTAGTGCAG	24000 fluorescence intensity (a.u.)
CATGATTAATTAAATATTAACGATCATAAATTTGAAAATTCGGAGTCACCTAGTGCAG	29300 fluorescence intensity (a.u.)
GACAAGATCAGTCCTAATTATATATATGTTTTACCTTCTACGGAGTCACCTAGTGCAG	4490 fluorescence intensity (a.u.)
AAATTTAAATTTGAAGTTGATTTTAAGATATTTTCAACGTCGGAGTCACCTAGTGCAG	21000 fluorescence intensity (a.u.)
TGAAAATGATTTGGGATGGCATTTCAGCGGGTTGGGCTCACGGAGTCACCTAGTGCAG	22000 fluorescence intensity (a.u.)
AGCTAGGTCAATCATGCATGCATGAATATGTGGCCGAGTTCGGAGTCACCTAGTGCAG	3270 fluorescence intensity (a.u.)
TTATTTGTTTTGTTTGTGATTTGCTTTATTATCAAAAGTACGGAGTCACCTAGTGCAG	4600 fluorescence intensity (a.u.)
GTGGCTGTGATTGTGTGATTGTGTACCTGTTTGTAGTGAACGGAGTCACCTAGTGCAG	20500 fluorescence intensity (a.u.)
CAAAACTAAAATGTTATCATATAATTATATATTTAAGACCCGGAGTCACCTAGTGCAG	8760 fluorescence intensity (a.u.)
ATAATGGGAAATGGAGGGTGGGATTGGGATTAGAAAATGACGGAGTCACCTAGTGCAG	3290 fluorescence intensity (a.u.)
TCGATAAATTGAGGAGACCAAAATTCACGAAATCAACATACGGAGTCACCTAGTGCAG	7550 fluorescence intensity (a.u.)
ATATTGAATTATTGATTTGATGAAAATAATTTAGTATTATCGGAGTCACCTAGTGCAG	20500 fluorescence intensity (a.u.)
ATTTTGAAGTTCCTGTAAGTTGGACATATCTACTGGTTCCCGGAGTCACCTAGTGCAG	65500 fluorescence intensity (a.u.)
TTGATTGTGAATTTATAATGTTTGGATATAATGATTACTTCGGAGTCACCTAGTGCAG	34500 fluorescence intensity (a.u.)
TGCTGGTTGATTGATTGATTGATGGACAAATAGGTAGATGCGGAGTCACCTAGTGCAG	56300 fluorescence intensity (a.u.)
CTATTGATTATGATAATTTGAAGTTATATAGCTTGATTTGCGGAGTCACCTAGTGCAG	57700 fluorescence intensity (a.u.)
GACTTGACTAATTGATTTGTGTAGATTTCTAAAAGCAAGGCGGAGTCACCTAGTGCAG	58600 fluorescence intensity (a.u.)
AAACGATTGATCACAATCCACGCATCGTGCCTCTCTCGCCCGGAGTCACCTAGTGCAG	14300 fluorescence intensity (a.u.)
TAGTTAATTGTGCCAAACAAAATTCAAAATTAAGACATCTCGGAGTCACCTAGTGCAG	33000 fluorescence intensity (a.u.)

Sequence	binding signal
ATCTGATTCGTGATTAATTAGTAATTAATTAATCTTTACTCGGAGTCACCTAGTGCAG	61000 fluorescence intensity (a.u.)
CCGCGATTACAATTAGCGCCGGATTAACCCTGCAATTAGCCGGAGTCACCTAGTGCAG	20500 fluorescence intensity (a.u.)
TGATTCAAATGATTGAAGCTTTCCAAAACCTATGAAATTCCGGAGTCACCTAGTGCAG	17700 fluorescence intensity (a.u.)
TAGATAGATTTAGTTTTGATAATGGATAGAGATATTGCCCCGGAGTCACCTAGTGCAG	11600 fluorescence intensity (a.u.)
ATTCGTAACCACTTAATTACCCATTTATCCCCTTCTGATTCGGAGTCACCTAGTGCAG	10600 fluorescence intensity (a.u.)
TGTTTGGATGATTTTATGGATGATCACTTCTCTTTATTTACGGAGTCACCTAGTGCAG	3280 fluorescence intensity (a.u.)
GCTCTGATTAATTTCAAACTTCGATTATGGACTAGTCAACCGGAGTCACCTAGTGCAG	53400 fluorescence intensity (a.u.)
TTCGGTTTTATTTTAATTGACATTTTGGACAATGATACGGCGGAGTCACCTAGTGCAG	27900 fluorescence intensity (a.u.)
TCTCGCTTCTGCCACTGCTGGCTGTGCTGCTTCCCTAGCTCGGAGTCACCTAGTGCAG	65100 fluorescence intensity (a.u.)
TGCCACACAAATTTTGCAAAATTTGTGATATGCCACCTGACGGAGTCACCTAGTGCAG	6080 fluorescence intensity (a.u.)
AGCAAAATTAACACCGCAATTTGAGCCGGTTACTTCTTTCCGGAGTCACCTAGTGCAG	4830 fluorescence intensity (a.u.)
TGCCTTTGATTAATGTCATGATGTCACATGCTGAGATTCACGGAGTCACCTAGTGCAG	11900 fluorescence intensity (a.u.)
ACATAATTAGTTTATCTCTCCTCAAGCTGGTGCATCTCTCCGGAGTCACCTAGTGCAG	31200 fluorescence intensity (a.u.)
CCCTAAATTTCCGCGAAATCAGCAACCGAACACAGATTAGCGGAGTCACCTAGTGCAG	7110 fluorescence intensity (a.u.)
TGTCTGACTGACTGACTGGCTGCTGCTGCTGCTCATTCCTCGGAGTCACCTAGTGCAG	23800 fluorescence intensity (a.u.)
CCGCACTCTATTATTGTATTGATTAGCTTGTGTCATTCGCCGGAGTCACCTAGTGCAG	20500 fluorescence intensity (a.u.)
TCATATAATTGGATTTATAATTAATCACCAATACCAAACTCGGAGTCACCTAGTGCAG	35300 fluorescence intensity (a.u.)
GTAATAATTGATTGGTTCAGAAATTAATCACTAATTGTCCCGGAGTCACCTAGTGCAG	65000 fluorescence intensity (a.u.)
ATCGTATCATTGATTTTCACTTAATATGGTGGACCCATCACGGAGTCACCTAGTGCAG	12700 fluorescence intensity (a.u.)
TATAAATATAATTTATCCAAAGAGCATTTATAAGGACTTCCGGAGTCACCTAGTGCAG	4240 fluorescence intensity (a.u.)
TATGATTTGTCTACGTTACAAACATAAACCTTTTCTTCTCCGGAGTCACCTAGTGCAG	11400 fluorescence intensity (a.u.)

Sequence	binding signal
CTTAATTAATTAATAGCAGCAGCAATGCCACTGTGGCCATCGGAGTCACCTAGTGCAG	53500 fluorescence intensity (a.u.)
TTGTGACTTGACTTTGCCAATCTTAGTCTATTTTCTCGAGCGGAGTCACCTAGTGCAG	5270 fluorescence intensity (a.u.)
GTCCAGGCTTAATTCAATCATTATATGTACATATCTTTGTCGGAGTCACCTAGTGCAG	6860 fluorescence intensity (a.u.)
ATTTCTTAATTTAATGCTATTCTGACTCCTTGCACCTCTACGGAGTCACCTAGTGCAG	12300 fluorescence intensity (a.u.)
GGATTAAATTATCAAATAGATTTGGCTGCCATGATGGCACCGGAGTCACCTAGTGCAG	42600 fluorescence intensity (a.u.)
TCCTGATTTCGCCGCCACTTGTAGCATCTGCCCGTGGGGTCGGAGTCACCTAGTGCAG	5510 fluorescence intensity (a.u.)
AGCTGCATATATTGATTGACAGGTGTACCGATTCCTTATGCGGAGTCACCTAGTGCAG	54400 fluorescence intensity (a.u.)
ACAGTTCCTTTGTGCCAATCATTGAACCCGGGAATGCTGGCGGAGTCACCTAGTGCAG	4780 fluorescence intensity (a.u.)
GCTAATTAAGTCCATTGCACATAGATCGATATGTGTACACCGGAGTCACCTAGTGCAG	27700 fluorescence intensity (a.u.)
TTGAATCAATGACTGATCATTGCCCAGACTGCTATTTTCCCGGAGTCACCTAGTGCAG	7090 fluorescence intensity (a.u.)
AGTAATTGATTAATTTTGTGACAGAGGTGGTCACTATATGCGGAGTCACCTAGTGCAG	61000 fluorescence intensity (a.u.)
CATCTTTGACCGGTTAAATTAGATCCTGTTCTAGATGAGGCGGAGTCACCTAGTGCAG	3480 fluorescence intensity (a.u.)
GTTTAATATTTATAATTAATTTTCAAACATCCGATGTGATCGGAGTCACCTAGTGCAG	19000 fluorescence intensity (a.u.)
AGTTTGGATTTTGGTTGAAATTGAAGATAATGTGACTGAACGGAGTCACCTAGTGCAG	3240 fluorescence intensity (a.u.)
CCCTTGATTTACTTGATAATTTGTTATAGGTCCCTATCCCCGGAGTCACCTAGTGCAG	53400 fluorescence intensity (a.u.)
AATGCTAATGACAGATTAATTAGGCTTAATAAATTTGTCTCGGAGTCACCTAGTGCAG	29500 fluorescence intensity (a.u.)
GTGATCACCCTTTGATTGACCCGCACCCGCATCCCTTTCCCGGAGTCACCTAGTGCAG	35500 fluorescence intensity (a.u.)
GTACAAAATTATCTAAAATTAACTACAAAATTATGTACTACGGAGTCACCTAGTGCAG	12800 fluorescence intensity (a.u.)
TGTAACAAACAGGCTGTAACGGCACCGTAATAAACCCAACCGGAGTCACCTAGTGCAG	6570 fluorescence intensity (a.u.)
